Experimental data published in PubChem BioAssay.
Calls of active or inactive are those of the source.

Columns and labels:
[1] = test system: PRMT1 (protein arginine N-methyltransferase 1); experiment: small molecules binding arginine methyltransferase PRMT1 – biochemical, small-molecule microarray, 635 nm fluorescence, primary screen (AID 1088); conditions: higher = more signal;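 note: binding of Prmt1 protein to compounds spotted on small-molecule microarray slides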
[2] = growth effects on S. cerevisiae YJM789 – YJM789 clinical isolate, OD600, 24 h, basal, primary screen (AID 1089); conditions: higher = more signal, called active from +8 up or from −8 down;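 note: growth of clinical yeast isolate S. cerevisiae YJM 789 seeded 1000 cells per well; test concentration not given here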
[3] = S. pombe growth modifiers, basal conditions – strain 972, OD600, 24 h, no modulator, primary screen (AID 1090);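 note: basal condition with compound alone and no growth modifier present; test concentration not given here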; conditions: S. pombe 972 growth, higher = more signal, called active from +8 up or from −8 down
[4] = budding yeast growth modifiers under rapamycin – strain BY4716, OD600, 96 h, primary screen (AID 1091); note: test concentration not given here; conditions: S. cerevisiae BY4716 + rapamycin, higher = more signal, called active from +8 up or from −8 down
[5] = target: Torsin-1A-interacting protein 2 (Homo sapiens) (UniProt Q8NFQ8); experiment: small molecules binding lysate-expressed LULL1 – cell lysate, human LULL1 lysate, 635/667 nm fluorescence, primary screen (AID 1092); conditions: small-molecule microarray, hLULL1 lysate binding, 635 nm fluorescence; higher = more signal;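 note: probe is lysate of COS7 cells overexpressing human LULL1; score merges per-feature 667 nm fluorescence with signal-to-noise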
Torsin-1A-interacting protein 2 (Homo sapiens), sequence (Q8NFQ8 whole entry, looked up): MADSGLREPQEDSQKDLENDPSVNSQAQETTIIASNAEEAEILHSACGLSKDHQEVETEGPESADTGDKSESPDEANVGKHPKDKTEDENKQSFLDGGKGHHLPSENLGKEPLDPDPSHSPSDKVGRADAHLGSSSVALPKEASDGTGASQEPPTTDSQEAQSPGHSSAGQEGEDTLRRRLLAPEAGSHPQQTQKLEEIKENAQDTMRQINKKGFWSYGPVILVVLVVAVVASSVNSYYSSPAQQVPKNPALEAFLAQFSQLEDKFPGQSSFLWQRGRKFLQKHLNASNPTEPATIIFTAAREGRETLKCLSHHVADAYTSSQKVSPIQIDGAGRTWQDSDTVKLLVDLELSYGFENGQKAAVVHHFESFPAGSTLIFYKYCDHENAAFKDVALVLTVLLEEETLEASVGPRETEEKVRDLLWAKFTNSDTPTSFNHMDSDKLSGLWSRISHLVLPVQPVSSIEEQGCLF

[6] = optical density change of DRC41 E. coli – strain DRC41, OD650, 24 h, E. coli filamentation project, primary screen (AID 1093);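 note: MC1000 strain lacking acrAB efflux and sulA so SOS filamentation is blocked; test concentration not given here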; conditions: E. coli DRC41 growth, higher = more signal, called active from +8 up or from −8 down
[7] = probe aLefty2 binding to arrayed compounds – biochemical, biotinylated probe, 635/667 nm fluorescence, primary screen (AID 1094); conditions: small-molecule microarray, higher = more signal;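 note: score merges spot fluorescence near 667 nm with spot signal-to-noise ratio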
[8] = test system: Noggin (protein binding on small-molecule microarray); experiment: small molecules binding Noggin protein – biochemical, 635/667 nm fluorescence, primary screen (AID 1095); conditions: 635 nm fluorescence, higher = more signal;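 note: score merges 667 nm feature fluorescence with signal to noise over triplicate slides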
[9] = target: Neurogenic locus notch homolog protein 3 (Homo sapiens) (UniProt Q9UM47); experiment: small molecules binding NOTCH3 protein – biochemical, 635/667 nm fluorescence, primary screen (AID 1096); conditions: small-molecule microarray, 635 nm fluorescence, higher = more signal
Neurogenic locus notch homolog protein 3 (Homo sapiens), sequence (Q9UM47 whole entry, looked up): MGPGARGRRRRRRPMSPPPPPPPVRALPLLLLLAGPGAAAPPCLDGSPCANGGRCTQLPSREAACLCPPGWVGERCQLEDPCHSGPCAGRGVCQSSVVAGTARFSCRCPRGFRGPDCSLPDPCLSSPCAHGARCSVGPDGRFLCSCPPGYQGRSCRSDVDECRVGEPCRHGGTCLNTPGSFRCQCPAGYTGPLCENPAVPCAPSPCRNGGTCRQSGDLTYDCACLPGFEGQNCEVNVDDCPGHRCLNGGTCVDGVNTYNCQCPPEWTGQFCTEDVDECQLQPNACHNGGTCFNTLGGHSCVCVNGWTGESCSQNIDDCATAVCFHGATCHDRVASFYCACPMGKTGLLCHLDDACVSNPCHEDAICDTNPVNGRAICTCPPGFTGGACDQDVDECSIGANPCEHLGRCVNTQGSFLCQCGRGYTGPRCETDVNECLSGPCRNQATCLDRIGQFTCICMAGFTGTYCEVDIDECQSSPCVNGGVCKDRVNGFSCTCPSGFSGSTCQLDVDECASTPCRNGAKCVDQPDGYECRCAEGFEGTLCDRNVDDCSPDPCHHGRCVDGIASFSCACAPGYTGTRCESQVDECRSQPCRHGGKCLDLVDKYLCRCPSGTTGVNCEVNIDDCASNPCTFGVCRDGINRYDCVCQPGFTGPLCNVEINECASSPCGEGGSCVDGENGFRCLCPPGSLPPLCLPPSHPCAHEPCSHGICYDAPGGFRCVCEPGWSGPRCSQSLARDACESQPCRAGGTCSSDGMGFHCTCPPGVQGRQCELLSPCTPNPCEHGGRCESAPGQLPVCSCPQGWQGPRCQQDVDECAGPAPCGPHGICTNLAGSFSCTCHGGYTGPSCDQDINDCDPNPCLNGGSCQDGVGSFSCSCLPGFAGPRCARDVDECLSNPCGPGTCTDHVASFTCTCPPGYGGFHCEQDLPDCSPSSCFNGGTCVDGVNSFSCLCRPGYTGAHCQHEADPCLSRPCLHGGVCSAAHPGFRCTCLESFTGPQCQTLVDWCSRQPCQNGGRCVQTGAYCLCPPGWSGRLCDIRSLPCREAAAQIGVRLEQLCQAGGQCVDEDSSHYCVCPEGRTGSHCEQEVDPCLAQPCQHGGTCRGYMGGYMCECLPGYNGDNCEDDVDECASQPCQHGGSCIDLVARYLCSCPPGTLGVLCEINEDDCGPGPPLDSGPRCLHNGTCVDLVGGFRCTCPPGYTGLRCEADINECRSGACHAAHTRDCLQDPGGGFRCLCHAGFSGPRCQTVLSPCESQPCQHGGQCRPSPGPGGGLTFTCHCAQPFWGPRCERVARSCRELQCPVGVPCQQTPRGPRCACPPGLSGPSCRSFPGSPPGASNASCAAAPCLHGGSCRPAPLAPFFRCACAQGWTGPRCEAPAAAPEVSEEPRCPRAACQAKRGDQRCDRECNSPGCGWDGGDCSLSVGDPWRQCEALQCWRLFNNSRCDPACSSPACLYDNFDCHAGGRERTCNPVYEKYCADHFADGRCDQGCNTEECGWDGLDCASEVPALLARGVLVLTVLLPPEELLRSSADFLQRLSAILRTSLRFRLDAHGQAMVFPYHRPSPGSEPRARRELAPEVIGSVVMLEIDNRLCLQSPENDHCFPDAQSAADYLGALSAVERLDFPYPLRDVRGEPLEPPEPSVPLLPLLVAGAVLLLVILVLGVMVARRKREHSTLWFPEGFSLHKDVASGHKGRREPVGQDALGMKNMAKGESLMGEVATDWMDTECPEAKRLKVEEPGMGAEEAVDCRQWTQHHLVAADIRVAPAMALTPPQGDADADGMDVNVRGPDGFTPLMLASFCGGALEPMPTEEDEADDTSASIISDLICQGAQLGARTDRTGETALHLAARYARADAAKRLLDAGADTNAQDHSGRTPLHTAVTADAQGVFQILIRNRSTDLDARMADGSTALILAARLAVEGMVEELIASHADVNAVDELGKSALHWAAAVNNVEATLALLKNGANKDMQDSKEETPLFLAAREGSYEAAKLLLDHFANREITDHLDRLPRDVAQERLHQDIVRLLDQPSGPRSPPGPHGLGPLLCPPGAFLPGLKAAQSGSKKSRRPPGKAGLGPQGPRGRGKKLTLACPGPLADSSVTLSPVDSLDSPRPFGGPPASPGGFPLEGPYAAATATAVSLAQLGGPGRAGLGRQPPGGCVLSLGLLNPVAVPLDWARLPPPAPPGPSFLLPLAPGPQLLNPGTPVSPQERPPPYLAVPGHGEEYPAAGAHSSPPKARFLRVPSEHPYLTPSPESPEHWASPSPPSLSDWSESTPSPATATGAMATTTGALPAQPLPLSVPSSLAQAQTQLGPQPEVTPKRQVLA

[10] = probe aEGFR binding to arrayed compounds – biochemical, biotinylated probe, 635/667 nm fluorescence, primary screen (AID 1097); conditions: small-molecule microarray, higher = more signal;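 note: probe is a biotinylated anti-EGFR antibody binding compounds printed on slides; score combines fluorescence near 667 nm and signal to noise of each spot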
[11] = test system: Plasmodium falciparum Sir2 (PF13_0152, Sir2A); experiment: Plasmodium falciparum Sir2A binding compounds – biochemical, small-molecule microarray, 635 nm fluorescence, primary screen (AID 1098); conditions: fluorescence 635 nm, higher = more signal;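 note: score merges spot fluorescence intensity with its signal-to-noise ratio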
[12] = probe aDKK1 binding to arrayed compounds – biochemical, biotinylated probe, 635/667 nm fluorescence, primary screen (AID 1099); conditions: small-molecule microarray, higher = more signal;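 note: score merges 667nm spot fluorescence with signal to noise across triplicate slides; reference of the scale not given here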
[13] = probe aCHRDL2 binding to arrayed compounds – biochemical, biotinylated probe, 635/667 nm fluorescence, primary screen (AID 1100); conditions: small-molecule microarray, higher = more signal
[14] = change in splice reporter luminescence, either direction, cell-based, HEK293, spliceosome inhibition project, primary screen (AID 1101); conditions: HEK293 splicing luciferase reporter, 24 h, higher = more signal, called active from +8 up or from −8 down;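 note: HEK293 cells carrying a splicing-competent luciferase reporter gene; test concentration not given here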
[15] = target: Fibroblast growth factor 10 (Homo sapiens) (UniProt O15520); experiment: compounds binding fibroblast growth factor 10 – biochemical, small-molecule microarray, 635 nm fluorescence, primary screen (AID 1102); conditions: FGF10 binding, fluorescence 635 nm, higher = more signal
Fibroblast growth factor 10 (Homo sapiens), sequence (O15520 whole entry, looked up): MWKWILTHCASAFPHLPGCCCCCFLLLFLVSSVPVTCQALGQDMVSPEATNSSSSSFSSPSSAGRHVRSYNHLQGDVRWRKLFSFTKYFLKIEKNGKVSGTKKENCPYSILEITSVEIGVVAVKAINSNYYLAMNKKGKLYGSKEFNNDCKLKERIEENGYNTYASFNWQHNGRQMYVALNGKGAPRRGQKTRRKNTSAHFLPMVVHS

[16] = test system: glycogen synthase kinase-3 (GSK3A per assay name; protocol says GSK3B); experiment: compounds binding glycogen synthase kinase-3 – biochemical, small-molecule microarray, 635 nm fluorescence, GSK3A, primary screen (AID 1103); conditions: fluorescence 635 nm, higher = more signal; note: the record names both GSK3A and GSK3B
[17] = target: Epidermal growth factor receptor (Homo sapiens) (UniProt P00533); experiment: compounds binding epidermal growth factor receptor – biochemical, small-molecule microarray, 635 nm fluorescence, primary screen (AID 1104); conditions: EGFR binding, higher = more signal;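 note: score merges 667 nm emission intensity with spot signal to noise over triplicate slides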
Epidermal growth factor receptor (Homo sapiens), sequence (P00533 whole entry, looked up): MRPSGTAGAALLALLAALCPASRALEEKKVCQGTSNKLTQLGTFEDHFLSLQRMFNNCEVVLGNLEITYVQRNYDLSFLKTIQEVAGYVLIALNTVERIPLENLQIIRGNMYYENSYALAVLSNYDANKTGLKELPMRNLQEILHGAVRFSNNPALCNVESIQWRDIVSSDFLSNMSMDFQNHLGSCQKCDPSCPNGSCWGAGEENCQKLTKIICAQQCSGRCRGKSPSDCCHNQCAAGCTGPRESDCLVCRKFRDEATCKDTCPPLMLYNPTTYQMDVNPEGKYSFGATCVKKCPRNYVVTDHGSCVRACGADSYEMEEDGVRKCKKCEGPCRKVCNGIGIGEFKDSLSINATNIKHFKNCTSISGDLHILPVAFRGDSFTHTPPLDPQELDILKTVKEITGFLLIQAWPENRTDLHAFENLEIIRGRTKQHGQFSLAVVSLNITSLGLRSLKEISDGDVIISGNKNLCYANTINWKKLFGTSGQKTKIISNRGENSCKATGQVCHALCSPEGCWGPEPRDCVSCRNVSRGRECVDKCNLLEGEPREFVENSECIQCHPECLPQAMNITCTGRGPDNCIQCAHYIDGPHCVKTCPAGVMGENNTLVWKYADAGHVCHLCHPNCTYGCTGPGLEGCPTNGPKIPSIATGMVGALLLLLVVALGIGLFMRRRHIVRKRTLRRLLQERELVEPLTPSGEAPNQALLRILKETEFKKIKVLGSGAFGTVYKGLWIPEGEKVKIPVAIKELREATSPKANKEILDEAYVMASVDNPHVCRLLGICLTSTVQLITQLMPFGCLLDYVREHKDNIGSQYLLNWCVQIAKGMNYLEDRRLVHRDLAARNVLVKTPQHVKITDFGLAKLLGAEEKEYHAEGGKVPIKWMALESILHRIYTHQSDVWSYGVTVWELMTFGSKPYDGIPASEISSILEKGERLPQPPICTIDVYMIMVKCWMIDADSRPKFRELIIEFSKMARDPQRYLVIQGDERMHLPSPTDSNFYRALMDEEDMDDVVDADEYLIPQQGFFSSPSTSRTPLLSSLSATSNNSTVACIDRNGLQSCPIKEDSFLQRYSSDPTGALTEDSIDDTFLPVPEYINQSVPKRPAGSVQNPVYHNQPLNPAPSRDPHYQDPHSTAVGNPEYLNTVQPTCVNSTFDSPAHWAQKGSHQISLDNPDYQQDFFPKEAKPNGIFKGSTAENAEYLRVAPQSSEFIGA

[18] = target: Follistatin-related protein 3 (Homo sapiens) (UniProt O95633); experiment: compounds binding follistatin-related protein 3 – biochemical, small-molecule microarray, 635 nm fluorescence, primary screen (AID 1105); conditions: FSTL3 binding, higher = more signal;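 note: score merges emission near 667 nm and signal to noise per printed spot across three slides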
Follistatin-related protein 3 (Homo sapiens), sequence (O95633 whole entry, looked up): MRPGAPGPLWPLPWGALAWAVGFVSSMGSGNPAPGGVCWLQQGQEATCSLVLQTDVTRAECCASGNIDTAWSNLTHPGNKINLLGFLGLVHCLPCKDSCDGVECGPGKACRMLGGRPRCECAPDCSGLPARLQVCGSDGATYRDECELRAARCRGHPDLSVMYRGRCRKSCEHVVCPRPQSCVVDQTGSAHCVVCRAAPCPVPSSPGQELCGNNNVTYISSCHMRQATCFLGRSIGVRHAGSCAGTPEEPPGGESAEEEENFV

[19] = target: Dickkopf-related protein 1 (Homo sapiens) (UniProt O94907); experiment: small molecules binding DKK1 protein – biochemical, small-molecule microarray, 635 nm fluorescence scan, primary screen (AID 1106); conditions: higher = more signal;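 note: score merges emission near 667 nm with signal to noise over three replicate slides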
Dickkopf-related protein 1 (Homo sapiens), sequence (O94907 whole entry, looked up): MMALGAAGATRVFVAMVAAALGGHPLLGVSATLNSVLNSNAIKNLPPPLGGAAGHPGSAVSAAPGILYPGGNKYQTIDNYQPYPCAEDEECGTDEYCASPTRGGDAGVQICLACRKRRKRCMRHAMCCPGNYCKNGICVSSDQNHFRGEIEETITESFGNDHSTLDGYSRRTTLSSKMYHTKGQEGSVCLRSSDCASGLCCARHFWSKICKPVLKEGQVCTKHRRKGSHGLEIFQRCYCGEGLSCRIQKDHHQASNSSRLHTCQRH

[20] = test system: Inhibin beta A chain (activin A); experiment: small molecules binding activin A – biochemical, small-molecule microarray, 635 nm fluorescence scan, primary screen (AID 1107); conditions: INHBA, higher = more signal;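 note: mouse activin A protein probed at 4.33 µg/mL on printed slides; score merges bound-protein fluorescence near 667 nm with spot signal-to-noise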

Row | Structure (SMILES) | composite z-score [1] | z-score [2] | z-score [3] | z-score [4] | composite z-score [5] | z-score [6] | composite z-score [7] | composite z-score [8] | composite z-score [9] | composite z-score [10] | composite z-score [11] | composite z-score [12] | composite z-score [13] | z-score [14] | composite z-score [15] | composite z-score [16] | composite z-score [17] | composite z-score [18] | composite z-score [19] | composite z-score [20]
1 | CC(C)[Si](C#CCCCC#N)(O[C@H](c1ccccc1)c1cn([C@H](C)c2ccccc2)nn1)C(C)C | 1.48 | -0.766 (inactive) | -0.415 (inactive) | -3.12 (inactive) | 0.76 | 0.674 (inactive) | 0.064 | 1.08 | 1.1 | -0.152 | 0.475 | 0.0086 | -0.453 | -3.01 (inactive) | 0.524 | 0.973 | 0.22 | 1.08 | 0.668 | -0.301
2 | C=C(CCCC)/C(=C/C[C@H](OC(C)=O)c1cccc(OCCO)c1)c1cc(C(=O)OC)ccc1OC | 0.326 | 0.117 (inactive) | -0.602 (inactive) | -0.894 (inactive) | 0.628 | 1.01 (inactive) | -0.101 | 1.04 | 0.195 | -0.154 | 0.286 | -0.197 | -0.096 | -0.325 (inactive) | 0.148 | -0.157 | -0.842 | -0.574 | -0.344 | 0.518
3 | CCCCC(=C=CC[C@@H](O)c1cccc(OCCO)c1)CCO | 0.468 | 0.633 (inactive) | 0.111 (inactive) | -0.238 (inactive) | 0.111 | 0.863 (inactive) | -0.179 | -0.0301 | 0.098 | -0.152 | 1.36 | -0.252 | 0.254 | 0.413 (inactive) | 0.504 | -0.224 | -0.556 | -0.254 | -0.591 | 0.134
4 | C=CCOC(=O)[C@@H]1[C@H]2C(=O)O[C@H](c3ccccc3)[C@H](c3ccccc3)N2[C@H](c2ccc(OCCOC(=O)[C@H]3C[C@H]4C(=O)NCC(=O)N4[C@H]3c3ccc(O)cc3)cc2)[C@@]12C(=O)Nc1ccc(I)cc12 | 1.53 | 1.22 (inactive) | 0.761 (inactive) | 4.27 (inactive) | 2.08 | -0.615 (inactive) | -0.162 | 1.59 | 1.15 | 0.0026 | 1.57 | 0.159 | 0.21 | 1.14 (inactive) | 0.613 | 1.35 | 0.728 | 1.02 | 0.674 | -0.0057
5 | C=C(CCCC)C(=O)CC[C@H](OC(C)=O)c1ccccc1OCCO | 1.19 | 0.489 (inactive) | -2.03 (inactive) | -0.438 (inactive) | 0.383 | 0.733 (inactive) | -0.12 | 0.0384 | 0.67 | -0.177 | 1.51 | -0.179 | -0.123 | 1.77 (inactive) | 0.633 | -0.783 | 0.333 | 0.467 | 0.513 | 0.491
6 | COc1cccc(OC)c1C(=O)O[C@H]1[C@@H]2OC(=O)[C@H](Cc3cccc(Br)c3)C/C=C/C[C@@H](Cc3cccc(Br)c3)C(=O)O[C@H]2[C@@H](OC)O[C@@H]1CO | 1.4 | -0.372 (inactive) | -0.246 (inactive) | 0.231 (inactive) | 1.08 | -1.17 (inactive) | -0.0711 | 0.8 | 0.541 | -0.0678 | -0.178 | 0.281 | 0.325 | 0.0705 (inactive) | 0.927 | 0.277 | -0.0525 | 0.735 | 0.298 | 0.42
7 | O=C1N(CCS(=O)(=O)c2ccccc2)c2ccccc2[C@@H]2OC(c3ccc(OCCCO)cc3)=N[C@]12CCS(=O)(=O)c1ccccc1 | 1.54 | 0.864 (inactive) | 1.78 (inactive) | 4.01 (inactive) | 3.46 | 0.678 (inactive) | 0.471 | 0.833 | 1.14 | -0.0333 | 0.982 | 0.753 | 0.585 | -0.254 (inactive) | 0.989 | 1.26 | 0.917 | 1.42 | 1.16 | 0.878
8 | O=C1C2C=CC(C(O)c3ccc([N+](=O)[O-])cc3)N(Nc3ccccc3)C2C(=O)N1c1ccccc1 (stereo not given) | 0.44 | -0.247 (inactive) | 0.485 (inactive) | 0.495 (inactive) | 2.68 | -0.8 (inactive) | -0.0469 | -0.456 | 1.03 | -0.0509 | 1.32 | 0.3 | 0.585 | 4.07 (inactive) | 0.466 | 0.273 | -0.0215 | 0.481 | -0.521 | 0.87
9 | COC(=O)c1ccc([C@H](NC(=O)c2ccccc2)[C@]2(C)C[C@H]2C2CCCCC2)cc1 | 0.0232 | 0.696 (inactive) | 1.52 (inactive) | -1.23 (inactive) | 3.03 | -1.38 (inactive) | 0.223 | -0.178 | 1.05 | -0.116 | 0.135 | 0.343 | 1.24 | 0.736 (inactive) | 0.225 | 0.0377 | -0.133 | 0.4 | -0.532 | 0.795
10 | CN(C)CCCC[C@@H]1NC(=O)[C@H]2C[C@@H](C(=O)NCc3ccc(F)cc3)[C@@H](c3ccc(O)cc3)N2C1=O | 1.56 | -0.42 (inactive) | -1.1 (inactive) | -0.462 (inactive) | 1.42 | 0.539 (inactive) | 0.0672 | 1.78 | 0.719 | 0.0579 | 0.298 | 0.0179 | -0.4 | 0.163 (inactive) | 1.2 | 0.902 | 0.0583 | 0.571 | 0.776 | 0.853
